± gives the standard deviation of the averaged measurements. Targets with the largest changes are over-represented here; the source holds about 6,500 in all.
Compound: Nc1ncnc2c1ncn2[C@@H]1O[C@H](COP(=O)(O)OP(=O)(O)OP(=O)(O)O)[C@@H](O)[C@H]1O [adenosine triphosphate]
Assay: NP40-soluble protein abundance relative to vehicle (solubility fold change) (ratio); higher = more soluble protein in presence of ATP
Summary of the method: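 Jurkat crude lysate (Dounce-homogenised) was treated with eight concentrations from 0.1 to 10 mM for 10 min at room temperature, then 3 min at 37 °C. It was solubilised with 0.8% NP40 and benzonase (60 min, 4 °C) and ultracentrifuged, and the supernatant was TMT-labelled for LC-MS/MS. Intensities were vsn-normalised, and the value is the fold change against the NP40-processed vehicle per replicate, from three independent experiments.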

Chain of UniProt Q9H9Q2 (Q9H9Q2 whole entry, one chain of several): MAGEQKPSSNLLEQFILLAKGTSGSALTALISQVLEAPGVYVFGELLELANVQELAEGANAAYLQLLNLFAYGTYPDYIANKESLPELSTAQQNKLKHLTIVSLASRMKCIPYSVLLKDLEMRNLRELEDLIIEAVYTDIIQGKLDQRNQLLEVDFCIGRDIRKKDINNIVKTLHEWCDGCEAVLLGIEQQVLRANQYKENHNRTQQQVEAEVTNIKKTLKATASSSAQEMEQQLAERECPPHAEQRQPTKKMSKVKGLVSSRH
Chain of UniProt P43243 (P43243 whole entry, one chain of several): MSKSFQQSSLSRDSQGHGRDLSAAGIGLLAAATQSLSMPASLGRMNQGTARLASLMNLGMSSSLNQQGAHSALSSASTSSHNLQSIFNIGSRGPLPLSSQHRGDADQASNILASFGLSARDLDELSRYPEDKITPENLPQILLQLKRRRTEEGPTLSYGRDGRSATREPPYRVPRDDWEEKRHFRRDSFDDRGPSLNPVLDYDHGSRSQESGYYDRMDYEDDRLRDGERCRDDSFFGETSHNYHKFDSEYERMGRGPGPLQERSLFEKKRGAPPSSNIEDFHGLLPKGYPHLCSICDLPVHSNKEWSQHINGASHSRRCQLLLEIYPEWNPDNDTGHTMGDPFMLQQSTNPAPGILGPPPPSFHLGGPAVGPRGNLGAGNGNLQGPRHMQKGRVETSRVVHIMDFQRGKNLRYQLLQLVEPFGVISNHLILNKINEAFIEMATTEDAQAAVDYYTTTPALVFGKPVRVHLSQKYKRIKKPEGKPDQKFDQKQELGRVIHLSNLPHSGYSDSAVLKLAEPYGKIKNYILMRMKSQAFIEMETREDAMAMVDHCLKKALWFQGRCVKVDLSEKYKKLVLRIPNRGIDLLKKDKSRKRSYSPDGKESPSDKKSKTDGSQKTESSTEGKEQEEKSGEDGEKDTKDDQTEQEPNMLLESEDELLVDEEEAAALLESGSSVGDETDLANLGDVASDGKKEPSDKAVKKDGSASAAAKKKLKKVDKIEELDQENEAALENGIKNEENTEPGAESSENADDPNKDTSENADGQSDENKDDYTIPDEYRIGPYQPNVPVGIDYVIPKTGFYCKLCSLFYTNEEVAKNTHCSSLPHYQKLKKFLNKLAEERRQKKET
Chain of UniProt O15047 (O15047 whole entry): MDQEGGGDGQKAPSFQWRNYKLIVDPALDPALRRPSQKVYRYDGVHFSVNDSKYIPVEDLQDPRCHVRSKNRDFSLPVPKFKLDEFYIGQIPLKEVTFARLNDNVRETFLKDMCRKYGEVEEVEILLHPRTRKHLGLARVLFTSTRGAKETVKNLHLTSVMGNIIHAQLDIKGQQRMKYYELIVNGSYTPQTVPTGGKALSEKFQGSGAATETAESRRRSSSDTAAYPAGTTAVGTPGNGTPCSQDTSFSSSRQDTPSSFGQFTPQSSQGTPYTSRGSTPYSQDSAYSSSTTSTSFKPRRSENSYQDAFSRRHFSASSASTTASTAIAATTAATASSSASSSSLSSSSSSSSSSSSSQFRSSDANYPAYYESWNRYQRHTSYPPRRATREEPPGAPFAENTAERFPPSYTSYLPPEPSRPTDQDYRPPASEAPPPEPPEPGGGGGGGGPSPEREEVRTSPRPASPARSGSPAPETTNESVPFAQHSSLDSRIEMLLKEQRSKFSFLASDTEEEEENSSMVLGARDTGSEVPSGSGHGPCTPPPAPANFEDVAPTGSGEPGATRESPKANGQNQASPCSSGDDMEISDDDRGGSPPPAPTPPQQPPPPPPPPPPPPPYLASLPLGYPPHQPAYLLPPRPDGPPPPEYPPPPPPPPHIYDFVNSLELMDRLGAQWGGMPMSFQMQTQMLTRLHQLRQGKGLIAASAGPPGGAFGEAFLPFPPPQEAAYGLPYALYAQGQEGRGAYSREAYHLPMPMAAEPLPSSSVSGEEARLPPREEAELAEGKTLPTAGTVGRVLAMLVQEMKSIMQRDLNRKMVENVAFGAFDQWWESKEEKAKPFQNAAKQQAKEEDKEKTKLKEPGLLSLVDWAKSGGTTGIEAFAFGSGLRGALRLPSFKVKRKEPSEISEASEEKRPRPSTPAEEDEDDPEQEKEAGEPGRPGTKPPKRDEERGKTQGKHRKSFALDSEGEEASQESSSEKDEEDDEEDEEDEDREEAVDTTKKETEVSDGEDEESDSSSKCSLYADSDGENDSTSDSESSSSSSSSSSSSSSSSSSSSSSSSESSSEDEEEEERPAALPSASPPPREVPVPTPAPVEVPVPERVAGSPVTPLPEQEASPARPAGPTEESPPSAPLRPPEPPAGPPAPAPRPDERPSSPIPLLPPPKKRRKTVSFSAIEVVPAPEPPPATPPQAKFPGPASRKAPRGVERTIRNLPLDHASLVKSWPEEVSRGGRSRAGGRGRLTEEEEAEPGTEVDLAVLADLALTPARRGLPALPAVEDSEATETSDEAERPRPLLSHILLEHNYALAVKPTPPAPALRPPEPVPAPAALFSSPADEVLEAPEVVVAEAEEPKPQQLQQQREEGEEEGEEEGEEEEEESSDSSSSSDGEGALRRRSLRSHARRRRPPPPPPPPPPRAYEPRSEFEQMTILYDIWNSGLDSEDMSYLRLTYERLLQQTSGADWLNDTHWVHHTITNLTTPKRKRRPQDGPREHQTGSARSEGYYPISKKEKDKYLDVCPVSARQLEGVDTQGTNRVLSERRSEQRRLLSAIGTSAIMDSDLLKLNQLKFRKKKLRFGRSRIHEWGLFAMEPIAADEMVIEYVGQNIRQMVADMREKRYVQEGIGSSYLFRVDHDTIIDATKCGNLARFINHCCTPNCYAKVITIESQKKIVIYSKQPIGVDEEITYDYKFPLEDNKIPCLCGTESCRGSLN
Chain of UniProt Q6ZRP7 (Q6ZRP7 whole entry, one chain of several): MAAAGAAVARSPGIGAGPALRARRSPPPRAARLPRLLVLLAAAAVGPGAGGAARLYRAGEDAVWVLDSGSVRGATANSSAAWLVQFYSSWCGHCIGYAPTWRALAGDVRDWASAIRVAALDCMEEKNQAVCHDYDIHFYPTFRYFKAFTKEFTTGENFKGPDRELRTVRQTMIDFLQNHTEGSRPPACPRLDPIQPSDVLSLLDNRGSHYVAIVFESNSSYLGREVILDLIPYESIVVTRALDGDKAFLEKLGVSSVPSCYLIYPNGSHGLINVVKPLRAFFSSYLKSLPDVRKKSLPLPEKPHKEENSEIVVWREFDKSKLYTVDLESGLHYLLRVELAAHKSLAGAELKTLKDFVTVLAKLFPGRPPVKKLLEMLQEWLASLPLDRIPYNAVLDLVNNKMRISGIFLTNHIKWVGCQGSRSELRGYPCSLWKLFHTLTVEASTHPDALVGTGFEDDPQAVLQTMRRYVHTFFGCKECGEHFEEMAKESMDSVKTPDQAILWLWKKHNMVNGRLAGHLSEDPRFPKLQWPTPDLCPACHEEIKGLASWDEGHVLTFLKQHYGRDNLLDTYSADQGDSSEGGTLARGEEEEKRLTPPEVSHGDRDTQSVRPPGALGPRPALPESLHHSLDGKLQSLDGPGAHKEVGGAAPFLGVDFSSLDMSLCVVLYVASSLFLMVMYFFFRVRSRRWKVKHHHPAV
Chain of UniProt P09234 (P09234 whole entry, one chain of several): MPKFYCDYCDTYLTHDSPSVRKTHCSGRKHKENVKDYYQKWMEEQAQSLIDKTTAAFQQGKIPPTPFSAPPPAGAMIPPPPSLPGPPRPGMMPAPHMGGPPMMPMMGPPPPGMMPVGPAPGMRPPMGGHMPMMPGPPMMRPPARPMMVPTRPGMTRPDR
Chain of UniProt Q8WV99 (Q8WV99 whole entry, one chain of several): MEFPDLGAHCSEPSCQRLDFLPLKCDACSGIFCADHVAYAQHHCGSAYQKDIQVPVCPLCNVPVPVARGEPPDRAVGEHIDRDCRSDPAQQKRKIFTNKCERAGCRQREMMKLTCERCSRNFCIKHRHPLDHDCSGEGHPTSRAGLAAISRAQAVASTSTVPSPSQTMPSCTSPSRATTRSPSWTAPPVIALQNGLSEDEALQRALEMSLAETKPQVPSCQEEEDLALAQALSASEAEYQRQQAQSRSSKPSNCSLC
Chain of UniProt Q8WX92 (Q8WX92 whole entry): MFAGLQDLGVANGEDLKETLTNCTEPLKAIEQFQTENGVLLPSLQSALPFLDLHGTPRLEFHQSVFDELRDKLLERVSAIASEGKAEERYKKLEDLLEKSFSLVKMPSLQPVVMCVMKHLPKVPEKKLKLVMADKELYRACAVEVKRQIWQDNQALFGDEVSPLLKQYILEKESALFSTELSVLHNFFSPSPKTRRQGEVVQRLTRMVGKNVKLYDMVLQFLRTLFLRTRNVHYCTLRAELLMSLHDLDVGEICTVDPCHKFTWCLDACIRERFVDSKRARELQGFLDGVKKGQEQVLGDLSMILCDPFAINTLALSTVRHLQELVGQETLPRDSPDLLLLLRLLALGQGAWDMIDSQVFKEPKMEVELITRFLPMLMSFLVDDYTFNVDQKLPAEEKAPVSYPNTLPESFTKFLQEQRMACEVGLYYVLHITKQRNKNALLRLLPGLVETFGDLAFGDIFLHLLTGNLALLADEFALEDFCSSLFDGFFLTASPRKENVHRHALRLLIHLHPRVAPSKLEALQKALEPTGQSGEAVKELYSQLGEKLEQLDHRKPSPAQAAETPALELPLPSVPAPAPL
Chain of UniProt O00764 (O00764 whole entry): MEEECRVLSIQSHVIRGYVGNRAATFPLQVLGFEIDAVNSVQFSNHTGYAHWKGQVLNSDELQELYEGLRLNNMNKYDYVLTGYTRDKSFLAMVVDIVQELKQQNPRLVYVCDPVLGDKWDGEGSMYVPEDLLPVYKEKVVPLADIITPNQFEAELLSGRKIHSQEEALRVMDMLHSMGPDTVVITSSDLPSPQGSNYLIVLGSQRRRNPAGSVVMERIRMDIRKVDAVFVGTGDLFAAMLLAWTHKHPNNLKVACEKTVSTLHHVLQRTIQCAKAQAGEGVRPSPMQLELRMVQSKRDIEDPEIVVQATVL
Chain of UniProt O43678 (O43678 whole entry): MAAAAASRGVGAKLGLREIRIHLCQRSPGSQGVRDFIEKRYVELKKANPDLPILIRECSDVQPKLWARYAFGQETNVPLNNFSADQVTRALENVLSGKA

Target	NP40-soluble protein abundance (concentration: 1mM)	NP40-soluble protein abundance (concentration: 2mM)	NP40-soluble protein abundance (concentration: 4mM)	NP40-soluble protein abundance (concentration: 6mM)	NP40-soluble protein abundance (concentration: 8mM)	NP40-soluble protein abundance (concentration: 10mM)
HMGN4 (UniProt O00479)	0.97 ± 0.35	1.27 ± 0.44	1.22 ± 0.47	1.67 ± 0.86	1.63 ± 0.72	2.97 ± 2.3
J3KQ34|Q9H9Q2 (UniProt Q9H9Q2)	0.89 ± 0.097	0.87 ± 0.04	0.855 ± 0.072	0.873 ± 0.093	0.878 ± 0.032	0.77 ± 0.1
NDUFA2 (UniProt O43678)	0.882 ± 0.1	0.874 ± 0.16	0.924 ± 0.1	0.985 ± 0.21	0.876 ± 0.081	0.835 ± 0.13
B4DEN4|E7EV05|E9PFU9|Q8WV99|Q8WV99-2 (UniProt Q8WV99)	0.955 ± 0.084	0.953 ± 0.046	0.943 ± 0.059	0.958 ± 0.066	0.91 ± 0.037	0.902 ± 0.062
B7ZBA0|Q8NI27 (UniProt Q8NI27)	1.52 ± 0.091	1.62 ± 0.074	1.89 ± 0.076	2.09 ± 0.2	2.4 ± 0.17	2.4 ± 0.21
G3XAC1|Q9BXS9|Q9BXS9-3|Q9BXS9-7|A0A0C4DFT5|Q9BXS9-4|Q9BXS9-5 (UniProt Q9BXS9)	0.909 ± 0.018	0.891 ± 0.037	0.918 ± 0.073	0.885 ± 0.022	0.867 ± 0.074	0.863 ± 0.071
A0A0X1KG71 (UniProt Q8WX92)	0.9808 ± 0.0083	0.989 ± 0.012	0.9482 ± 0.0081	0.959 ± 0.033	0.959 ± 0.022	0.956 ± 0.023
UniProt O75081|O75081-2|O75081-4	0.943 ± 0.039	0.9218 ± 0.0052	0.907 ± 0.052	0.888 ± 0.14	0.888 ± 0.082	0.97 ± 0.089
H7C5U8|Q9P0M9 (UniProt Q9P0M9)	1.12 ± 0.16	0.995 ± 0.22	0.923 ± 0.19	0.944 ± 0.29	0.902 ± 0.19	0.894 ± 0.24
G3V0H0|O43913|O43913-2 (UniProt O43913)	1.03 ± 0.12	1.01 ± 0.097	1.02 ± 0.08	1 ± 0.13	1.08 ± 0.078	1.02 ± 0.061
SETD1A (UniProt O15047)	0.962 ± 0.038	0.97 ± 0.018	0.979 ± 0.022	0.997 ± 0.044	0.969 ± 0.049	0.997 ± 0.046
E9PL53|J3KND1 (UniProt Q96ER3)	0.966 ± 0.034	0.9715 ± 0.0057	0.951 ± 0.013	0.997 ± 0.019	0.9485 ± 0.0047	0.925 ± 0.011
H0Y6E7|H3BT71|P38159|P38159-2 (UniProt P38159)	1.13 ± 0.068	1.22 ± 0.042	1.34 ± 0.046	1.56 ± 0.087	1.62 ± 0.026	1.79 ± 0.064
PDXK (UniProt O00764)	1.02 ± 0.12	0.987 ± 0.058	1.01 ± 0.066	0.935 ± 0.14	0.989 ± 0.058	0.981 ± 0.051
I3L2M1|J3KNL2|Q8WYJ6 (UniProt Q8WYJ6)	0.941 ± 0.031	0.945 ± 0.017	0.948 ± 0.022	0.928 ± 0.033	0.932 ± 0.04	0.941 ± 0.033
F5GWN5|O00750 (UniProt O00750)	0.994 ± 0.022	1.03 ± 0.025	1.05 ± 0.013	1.02 ± 0.039	1.03 ± 0.028	1.03 ± 0.051
MED7 (UniProt O43513)	1.23 ± 0.3	1.17 ± 0.091	1.09 ± 0.056	1.2 ± 0.37	1.23 ± 0.26	1.28 ± 0.34
J3KNW7|Q9Y592|Q9Y592-2 (UniProt Q9Y592)	1.06 ± 0.072	0.9299 ± 0.0068	1.02 ± 0.032	1.04 ± 0.028	1.07 ± 0.062	0.993 ± 0.077
J3KTD6|Q96GD4|Q96GD4-5 (UniProt Q96GD4)	1.37 ± 0.16	1.47 ± 0.18	1.6 ± 0.16	1.58 ± 0.25	1.71 ± 0.032	1.76 ± 0.072
E7EUT5|P04406 (UniProt P04406)	1.01 ± 0.012	0.959 ± 0.074	0.9969 ± 0.0069	0.939 ± 0.043	0.954 ± 0.024	0.944 ± 0.059
B1AKN5|B1AKN7|B1AKN8|Q12857|Q12857-3|Q12857-4|B1AKN6|S4R3K4|Q12857-2 (UniProt Q12857)	1.22 ± 0.072	1.08 ± 0.11	1.12 ± 0.081	1.21 ± 0.13	0.995 ± 0.072	1.13 ± 0.033
F8W9X7|Q567U6 (UniProt Q567U6)	0.974 ± 0.012	0.962 ± 0.017	0.959 ± 0.024	0.935 ± 0.015	0.951 ± 0.016	0.943 ± 0.028
K7ES61|Q9BYD3 (UniProt Q9BYD3)	1.02 ± 0.079	0.942 ± 0.099	0.907 ± 0.091	0.827 ± 0.14	0.892 ± 0.19	0.895 ± 0.17
A0A087X176|Q6ZRP7 (UniProt Q6ZRP7)	0.958 ± 0.057	0.983 ± 0.011	0.961 ± 0.028	0.99 ± 0.029	0.953 ± 0.026	0.96 ± 0.037
A0A0A0MTC1|A0A0A0MTR7 (UniProt Q63HN8)	1.15 ± 0.14	1.11 ± 0.096	1.12 ± 0.083	1.03 ± 0.074	1.2 ± 0.049	1.11 ± 0.031
H0YLE6|Q9NWH9|H0YNF3 (UniProt Q9NWH9)	0.961 ± 0.054	0.988 ± 0.027	0.993 ± 0.038	1.11 ± 0.059	1.08 ± 0.032	1.13 ± 0.033
B1AJY7|O75832 (UniProt O75832)	1 ± 0.082	0.973 ± 0.031	0.955 ± 0.065	0.977 ± 0.076	0.947 ± 0.056	0.863 ± 0.043
A8MXP9|P43243|P43243-2 (UniProt P43243)	1.02 ± 0.042	1.03 ± 0.038	1 ± 0.026	1.05 ± 0.039	1 ± 0.029	1.03 ± 0.015
A0A0A0MRR7|P09234 (UniProt P09234)	1.34 ± 0.087	1.39 ± 0.078	1.56 ± 0.062	1.87 ± 0.2	1.83 ± 0.041	1.84 ± 0.1
E9PLK3|P55786 (UniProt P55786)	1.02 ± 0.12	0.997 ± 0.09	0.976 ± 0.065	0.927 ± 0.13	0.999 ± 0.073	0.974 ± 0.057
